Screening results: PubChem BioAssay, National Center for Advancing Translational Sciences (NCATS)
Pol kappa inh: blocks human DNA polymerase kappa activity; Q9UBT6; purified Pol kappa, fluorescent DNA synthesis assay, 10 min; Potency, µM (doses to about 107 µM), for inactives: top-dose activity, negative = inhibition, most hits filed as inhibitors; 0.53% of 400,000 active; AID 588579; note: potency is the fitted concentration of half-maximal effect; % is set by controls: 0 for no effect and ±100 for the full control effect
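Pol kappa 10 nM + cpd, 15 min RT; start w/ substrate 50 nM final; fluorescence kinetic read, 0 and 10 min. Neg ctrl: buffer, no enzyme.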
Pol iota inh: blocks human DNA polymerase iota activity; Q9UNA4; Pol iota fluorescent replication assay, 10 min; Potency, µM (doses to about 115 µM), without a hit: at the top dose activity, negative = inhibition, most hits filed as inhibitors; 1% of 390,000 active; AID 588590; note: potency is the fitted concentration of half-maximal effect
Target sequence (Q9UNA4 whole entry, looked up): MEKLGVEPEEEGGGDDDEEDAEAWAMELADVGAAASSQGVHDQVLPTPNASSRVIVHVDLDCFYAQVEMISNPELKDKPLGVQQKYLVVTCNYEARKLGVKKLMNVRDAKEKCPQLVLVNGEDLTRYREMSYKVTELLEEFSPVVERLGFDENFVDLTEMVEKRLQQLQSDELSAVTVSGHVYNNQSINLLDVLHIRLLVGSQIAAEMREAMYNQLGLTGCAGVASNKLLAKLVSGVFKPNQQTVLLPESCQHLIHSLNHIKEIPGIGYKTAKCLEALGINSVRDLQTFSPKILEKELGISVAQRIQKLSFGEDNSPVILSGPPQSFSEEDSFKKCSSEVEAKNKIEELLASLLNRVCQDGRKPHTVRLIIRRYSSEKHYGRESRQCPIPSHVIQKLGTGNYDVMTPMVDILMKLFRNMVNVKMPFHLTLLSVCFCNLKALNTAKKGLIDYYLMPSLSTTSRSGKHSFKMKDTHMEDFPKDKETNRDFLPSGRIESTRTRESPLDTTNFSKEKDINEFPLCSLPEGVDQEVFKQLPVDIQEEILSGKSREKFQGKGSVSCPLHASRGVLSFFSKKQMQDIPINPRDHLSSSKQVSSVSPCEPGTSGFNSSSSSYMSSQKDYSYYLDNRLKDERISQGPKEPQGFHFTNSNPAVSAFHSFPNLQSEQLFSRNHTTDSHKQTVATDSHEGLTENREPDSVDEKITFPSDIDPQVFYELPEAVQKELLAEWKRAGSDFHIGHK
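Fluorescent replication assay read twice, at 0 min and 10 min after adding 50 nM (final) substrate. Enzyme (10 nM) and compounds were first incubated 15 min at room temperature; enzyme-free buffer wells were negative controls.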
POLB inh: blocks human DNA polymerase beta activity. P06746. Pol beta primer extension/strand displacement, fluorescence kinetic. 1.3% of 340,000 active. Potency, µM (top dose mostly 114 µM), for inactives: top-dose activity change, negative = inhibition, hits mostly inhibitors; note: potency is the fitted concentration of half-maximal effect; % is set by controls: 0 for no effect and ±100 for the full control effect
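Curves were derived by four-parameter Hill fits of normalized qHTS data. The kinetic fluorescent primer-extension read was taken at 0 and 10 min after 50 nM substrate, following a 15 min room-temperature preincubation of 10 nM enzyme with compounds.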
WRN helicase inh: WRN helicase (human) inhibition; Q14191; WRN helicase unwinding, fluorescent forked duplex, kinetic; Potency, µM (series often up to 114 µM), for the others: at the highest dose activity change, negative = inhibition, most hits filed as inhibitors; 0.46% of 360,000 active; AID 651768; note: potency is the fitted concentration of half-maximal effect; % is set by controls: 0 for no effect and ±100 for the full control effect; nearly all actives have a fitted effect of over 55% in size
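Primary qHTS, 1536-well format. 20 nM WRN + compound, 15 min RT; start with 100 nM forked fluorophore/quencher duplex, 2 mM ATP (final); kinetic read ex 525/em 598 nm.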
PI5P4Ka inh: PI5P4K alpha (human) kinase inhibition; 1.2% of 330,000 active; max response, %; PI5P4Kalpha enzyme, ADP-Glo luminescence, 60 min; active compounds read low; P48426; active = max response of -50% or lower; inconclusive = between -30% and -50%; inactive = -30% or higher; note: value at the top dose of about 77 µM; % is set by controls: 0 for no effect and ±100 for the full control effect
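Compounds were pin-transferred onto PI5P4Kalpha and substrate in HEPES pH 7.4 buffer with EGTA, CHAPS and 5% DMSO. ATP (5 microM final) started the reaction, which ran 60 minutes at room temperature before ADP-Glo detection.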
POLH inh: blocks human DNA polymerase eta activity; recombinant Pol eta, fluorescent DNA replication assay; Potency, µM (series often up to 114 µM), inactives show top-dose activity change, negative = inhibition, actives largely listed as inhibitors; 1.2% of 390,000 active; note: potency is the fitted concentration of half-maximal effect; % is set by controls: 0 for no effect and ±100 for the full control effect
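Pol eta at 10 nM preincubated with compounds 15 min at room temperature; reaction started with fluorescent substrate (50 nM final) and read kinetically at 0 and 10 min.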
Starred values were filed as active, the others as inactive; u = inconclusive; x = no result shown; [ ] = another dose, or the depositor's remark. Compounds with a hit are over-represented: about 2.8% of the library has one in this group of screens. Unless noted, calls come from the whole dose curve; as a rule, active = well fitted curve in the direction sought with a large enough effect; inconclusive = small, poorly fitted or top-dose-only effect, or another doubt; inactive = no such curve, though single readings can be large; an effect the other way counts as inactive or inconclusive.

SMILES	Pol kappa inh	Pol iota inh	POLB inh	WRN helicase inh	PI5P4Ka inh	POLH inh
CCNC(=O)c1ccc(CSc2ccc(Cl)cc2)cc1	4%	79µM*	19%	1%	-1	-2%
Cc1ccc(C2=NN(C(=O)CCC(=O)O)C(c3cn(-c4ccccc4)nc3-c3ccc(C)cc3)C2)cc1 (stereo not drawn)	-5%[60.1 µM]	1%	22µM*	u	6	u
CCN(CC)C(=O)C1CCCN(C(=O)Nc2ccc3nsnc3c2)C1 (stereo not drawn)	-6%	0.89µM*	8%	-20%	4	u
Cc1cccc(/C=C/C(=O)c2ccc([N+](=O)[O-])o2)c1	13%	11µM*	x	-5%	-8	u
S=c1[nH]nc(-c2cc(-c3ccccc3)n[nH]2)n1/N=C/c1c(Cl)cccc1Cl	u	20µM*	14µM*	u	u	79µM*
COc1ccc(OC)c2cc3ccccc3cc12	u	u	x	u	-60*	u
CCCCCCCCCCCCCCOc1ccc(C(=O)O)o1	12µM*	x	x	x	x	x
CCc1ccc(NCc2cc3cc4c(cc3n(CC(=O)Nc3ccccc3OC)c2=O)OCCO4)cc1	1%	37%	u	x	x	-8%
O=C(Cn1ncc(Cl)c(Cl)c1=O)Nc1ccc2c(c1)OCO2	-4%	u	x	-7%[11.6 µM]	-52*	u
COc1cccc(C=C2SC(=S)NC2=O)c1	-4%	-17%	x	u	-60*	12%
COc1ccc(C(=O)n2nc(-c3ccco3)nc2SC)cc1OC	-10%	32µM*	u	u	-23	u
Nc1nc(SCC(=O)N2CCc3ccccc32)[nH]c(=O)c1-c1ccccc1	2%	8%	-7%	-6%	x	-12%
O=C(/C=C/c1ccco1)NC(=S)Nc1ccccn1	-24%	-6%	40µM*	-8%	-10	4%
CCOc1ccc(C(NC(C)=O)c2cc(Cl)c3cccnc3c2O)cc1 (stereo not drawn)	-8%	12%	x	x	x	x
CC(CC(=O)Nc1ccc(F)cc1)S(=O)(=O)c1cc2c3c(c1)CCN3C(=O)CC2 (stereo not drawn)	-10%	14%	-16%	x	x	-7%
CC(=O)c1ccc(Nc2nc3ccccc3nc2-n2nc(C)cc2C)cc1	-10%	16%	-16%	x	x	-12%
Nc1cc(C(=O)O)c(N)c2c1C(=O)c1ccccc1C2=O	u	20µM*	u	u	-83*	20µM*
Cc1csc2nc(COC(=O)c3ccccc3NC(=O)COc3ccccc3F)cc(=O)n12	6%[60.1 µM]	-15%	25µM*	x	x	-14%
CC1=NN(c2nc(-c3ccc(C)cc3)cs2)C(=O)C1N=Nc1cccc(O)c1 (stereo not drawn)	u	u	13µM*	-33%	-71*	u
N#CCC(=O)N/N=C/c1coc2ccccc2c1=O	-22%	u	u	-13%[11.6 µM]	-86*	u
Cc1ccc(Cl)cc1N1CCN(C(=O)COc2ccc3c(c2)CCC3)CC1	-18%	17%	3%	-11%	26	-15%
COc1cc(/C=C/C(=O)O)cc(S(=O)(=O)NCc2ccco2)c1OC	-3%	84%	2%	-1%	0	-15%
COc1ccccc1NC(=O)c1oc2ccccc2c1NC(=O)c1ccc(S(=O)(=O)N(C)C)cc1	5%	12%	42%	x	x	2%
Cn1c(=O)c2c(-c3ccccc3)n(-c3cccc(C#N)c3)cc2n(C)c1=O	9%	-17%	24%	x	x	-2%
CC1CC=CC2C1C(=O)N(Cc1ccccc1)C2c1ccc(-c2ccoc2)cc1F (stereo not drawn)	-4%	-10%	x	x	x	x
SMILES	Pol kappa inh	Pol iota inh	POLB inh	WRN helicase inh	PI5P4Ka inh	POLH inh
COC(=O)C1=C2SC(C)C(=O)N2C(N)=C(C#N)C1c1ccc(OC)c(OC)c1 (stereo not drawn)	-14%	11%	53%	-12%	-58*	-10%
O=C(Cc1cccs1)Nc1ccccc1	-1%	6%	70%	-5%	2	-18%
CC(C)(C)c1nnc(NS(=O)(=O)c2cc(Cl)ccc2Cl)s1	-11%	0%	2%	-2%	-1	-2%
COc1ccccc1NC(=O)Cc1noc(CSc2n[nH]c(N)n2)n1	-3%	-9%	-21%	2%	-1	-15%
CC(C)NC(=O)C1CCCN(S(=O)(=O)c2ccc3c(ccn3C)c2)C1 (stereo not drawn)	-8%[60.1 µM]	34%	6%	x	x	-17%
O=[N+]([O-])c1ccc(/C=N/Nc2ccnc3cc(Cl)ccc23)o1	-22%	u	u	-11%[11.6 µM]	u	u
C#CCOCCOCCOCCNc1nc(N2CCN(C(=O)[C@H](Cc3cc4ccccc4[nH]3)n3cc([C@@H](N)Cc4ccc(O)cc4)nn3)CC2)nc(N2CCN(C(=O)[C@H](Cc3cc4ccccc4[nH]3)n3cc([C@@H](N)CC(C)C)nn3)CC2)n1	1%	u	-3%	-31%	u	6%
CCCN(CCC)CCNC(=O)c1nn(C)c2c1CS(=O)(=O)c1ccccc1-2	3%	19%	1%	x	x	-18%
Cc1ccc(C)c(OCCC(=O)OCC(=O)NC(=O)NC2CCCC2)c1	-7%	-9%	x	-7%	14	-18%
C[n+]1c(-c2ccccc2)cc2c(=Cc3ccc([N+](=O)[O-])cc3)c3ccccc3n21	-3%	50µM*	x	u	u	7%
Cc1ccccc1Cc1c(C)nc2c(C(=O)NCc3ccco3)cnn2c1C	-16%	u	45µM*	-15%	x	u
Cc1cc(N=Nc2ccccc2C(=O)O)c(C)c(C)c1O	-13%	33%	4%	-10%	-51*	-9%
O=C(O)c1ccc(-n2c(O)c(C=C3N=c4ccccc4=N3)sc2=S)cc1	u	2.2µM*	12%	-6%[11.6 µM]	-4	-23%
Cc1cc(NCCCCCCCNc2cc(C)nc3cc([N+](=O)[O-])ccc23)c2ccc([N+](=O)[O-])cc2n1	-22%	25%	x	u	-61*	u
CC(=O)c1ccc(OCCCC(=O)NNC(=O)c2ccccn2)cc1	8%	55%	x	6%	-9	-6%
COc1cc(-c2nnc(COC(=O)c3ccc([N+](=O)[O-])o3)o2)cc(OC)c1OC	x	x	x	11%	5	79µM*
O=C(Nc1cccc([N+](=O)[O-])c1)c1ccc2ccccc2c1O	-12%	2%	40µM*	4%	0	-3%
Cc1cccc(N2CCN(C(=O)Cn3cnc4sc(C)c(S(=O)(=O)N5CCN(c6ncccn6)CC5)c4c3=O)CC2C)c1 (stereo not drawn)	-7%	11%	6%	x	x	-15%
Cc1ccc(-n2c(C)cc(/C=C3\SC(=O)NC3=O)c2C)cc1	3%	u	u	-2%	-22	-9%
O=C(N/N=C/c1ccc2c(c1)OCO2)c1cc(-c2ccco2)nc2ccccc12	u	3.2µM*	x	-6%[11.6 µM]	-55*	u
O=C(Nc1ccc2oc(=O)ccc2c1)c1ccc(-c2ccc(Cl)cc2)o1	-14%	6%	0%[57.1 µM]	-33%[57.1 µM]	2	-3%
CCOC(=O)c1c2c3c(cccc3[nH]c1=O)C(=O)c1ccccc1-2	0%	41%	0%	-14%	0	u
